# Data published in PubChem BioAssay AID1962 (The Scripps Research Institute Molecular Screening Center, 2009).
# Where “and” joins values, the source holds several entries; their conditions need not be identical. Equal values may be shown once. The campaign covered roughly 300,000 compounds. About 2,500 (0.83%) were called active.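 Rule for the calls: active = inhibition above the mean of all tested compounds plus 3 SD, set per screening campaign (cut at about 24% in these data); inactive = the rest.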 This excerpt belongs to a sample that is enriched for actives.
# Tested on: tRNA 2'-phosphotransferase TPT1 (Candida albicans SC5314)
# Assay: Candida albicans TPT1 enzyme inhibitors, primary screen, biochemical, fluorescence polarization (AID 1962);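 note: plate controls were DMSO alone for no effect and ferristatin control at 100 nM for full effect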
# Conditions: recombinant caTPT1, FP RNA substrate dephosphorylation; at 5 µM; active compounds read high
row,SMILES,inhibition
1,COc1cccc(C(=O)N2C[C@H]3C[C@@H](C2)c2cccc(=O)n2C3)c1,-1.64% (inactive)
2,COc1ccc(C2N3CC(C)(C)CN23)cc1 (stereo not given),0.1% (inactive)
3,CCOC(=O)c1c(C)c(C(=O)N2CCC3(CC2)OCCO3)c(C)n1CC,1.34% (inactive)
4,COC(=O)COc1cc(C)cc2oc(=O)c3c(c12)CCCC3,-2.95% (inactive)
5,O=C1NC(=O)N(CCc2ccc(F)cc2)C(=O)/C1=C/C=C/c1ccccc1,13.3% (inactive)
6,CC(C)(C)c1ccc(CN2C(=O)CN=C(c3ccccc3)c3ccccc32)cc1,2.92% (inactive)
7,CCN1C(=O)C(=Cc2c(C)n(CC(=O)NCC3CCCO3)c3ccccc23)C(=O)N(CC)C1=S (stereo not given),24.2% (active)
8,COc1ccccc1N=Nc1c(O)[nH]c(=S)[nH]c1=O,49.2% (active)
9,COc1ccc(CN2C(=O)NC(=O)/C(=C\c3ccc(OC)c(OC)c3OC)C2=O)cc1,10.5% (inactive)
10,O=C1NC(=O)N(Cc2ccco2)C(=O)/C1=C\c1ccc(-c2ccc(F)cc2)o1,27.9% (active)
11,CCC1(C)CC(CCNCc2ccc(N(C)C)cc2)(c2ccc(F)cc2)CCO1 (stereo not given),1.22% (inactive)
12,CC(C)n1c(=O)c(C=Nc2ccc(Br)cc2)c(O)n(Cc2ccco2)c1=O,27.9% (active)
13,O=c1[nH]c(=O)n(-c2ccccc2)c(O)c1C=NC12CN3CN(CN(C3)C1)C2,-4.46% (inactive)
14,O=C1NC(=O)N(Cc2ccco2)C(=O)/C1=C\c1cccn1CCOc1ccccc1,37.9% (active)
15,COc1ccc2c(c1)[C@]13CCCCC1C(C2)N(C)CC3 (stereo not given in full),-1.13% (inactive)
16,O=C(CN1CCCC1=O)NCCc1ccccc1,-1.43% (inactive)
17,O=C(N/N=C/c1c(O)n(Cc2ccccc2)c(=O)[nH]c1=O)c1ccccc1,2.3% (inactive)
18,CCCCC(=O)N/N=C/c1c(O)n(-c2ccccc2)c(=O)[nH]c1=O,-0.86% (inactive)
19,CN(c1ccccc1)c1ccc([N+](=O)[O-])c2nonc12,14.5% (inactive)
20,O=C(COc1ccc2ccccc2c1)N1CCN(Cc2ccncc2)CC1,-1.1% (inactive)
21,Cc1cc(/C=C2/C(=O)NC(=O)N(Cc3ccco3)C2=O)c(C)n1-c1ccc(C(=O)O)cc1,22.2% (inactive)
22,CCC(=NCc1ccco1)c1c(O)n(Cc2ccccc2)c(=O)[nH]c1=O,3.72% (inactive)
23,COc1cccc(N2C(=O)NC(=O)/C(=C\c3cn(C)c4ccccc34)C2=O)c1,-73.3% (inactive)

row,SMILES,inhibition
1,COc1cc2nc(N3CCN(C(=O)[C@@H]4CCCO4)CC3)nc(N)c2cc1OC,-1.38% (inactive)
2,CCOc1ccc(-c2cc(C)[n+](CCN(CC)CC)c(-c3ccc(OCC)cc3)c2)cc1,-0.45% (inactive)
3,Fc1ccc(C2N3CCCN23)cc1 (stereo not given),-5.01% (inactive)
4,O=C1N=c2ccccc2=C/C1=C\c1c(O)[nH]c(=S)[nH]c1=O,-1.76% (inactive)
5,CCOC(=O)C(O)(c1ccc(N=Cc2ccccc2O)c(C)c1)C(F)(F)F (stereo not given),9.39% (inactive)
6,CNC(=O)Nc1ccc(C(O)(C(=O)OC)C(F)(F)F)cc1 (stereo not given),0.47% (inactive)
7,CC(C)Nc1nc(Cl)nc(NC(C)C)n1,-2.15% (inactive)
8,CC/C(=N\NC(=O)c1ccccc1O)c1c(O)n(Cc2ccccc2)c(=O)[nH]c1=O,46.6% (active)
9,CN(C)CCCN=Cc1c(O)n(Cc2ccco2)c(=O)[nH]c1=O,1.6% (inactive)
10,CCOCCc1c(O)[nH]c(=S)[nH]c1=O,-3.07% (inactive)
11,CN(C)C(=O)Oc1cc(OC(=O)N(C)C)cc(C(O)CNC(C)(C)C)c1 (stereo not given),-1.53% (inactive) and -2.15% (inactive)
12,O=C1CC(=O)N(Cc2ccccc2)C(=O)N1CCCCCCN1C(=O)CC(=O)N(Cc2ccccc2)C1=O,71.4% (active)
13,CC1CCCCN1Cc1cccnc1 (stereo not given),-4.61% (inactive)
14,Cn1c(O)c(C=Nc2ccc3c(c2)CCC3)c(=O)n(C)c1=O,-3.76% (inactive)
15,O=C(O)COc1ccccc1/C=C1\C(=O)NC(=O)N(CCC2=CCCCC2)C1=O,7.72% (inactive)
16,CCCCC(=O)N/N=C/c1c(O)n(CC)c(=S)n(CC)c1=O,156% (active)
17,O=C(CCCn1c(=O)[nH]c2cc(Cl)ccc2c1=O)N1CCC2(CC1)OCCO2,5.94% (inactive)
18,Cc1ccc(-n2c(-c3ccc([N+](=O)[O-])cc3)nc3ccccc3c2=O)cc1,-3% (inactive)
19,CCCCC(=O)N/N=C/c1c(O)n(CCC2=CCCCC2)c(=O)[nH]c1=O,0.99% (inactive)
20,O=C(C1CC(=O)N(C2CCCC2)C1)N1CCC2(CC1)OCCO2 (stereo not given),-0.68% (inactive)
21,COc1ccc(N2C(=O)/C(=C/c3ccco3)C(=O)NC2=S)cc1,36.7% (active)
22,Cc1ccc(N2C(=O)NC(=O)C(CCc3ccncc3)(Cc3cccc(Cl)c3Cl)C2=O)cc1 (stereo not given),3.87% (inactive)
